# Measurements from the supplement of paper PMC8728848.
# Only a selection was taken, and the strongest signals are over-represented in it overall.
# B1: Cohesin-mDCIR (Macaca mulatta) (protein)
# chain: GLDDLDAVRIKVDTVNAKPGDTVRIPVRFSGIPSKGIANCDFVYSYDPNVLEIIEIEPGDIIVDPNPDKSFDTAVYPDRKIIVFLFAEDSGTGAYAITKDGVFATIVAKVKEGAPNGLSVIKFVEVGGFANNDLVEQKTQFFDGGVNVGDTTEPATPTTPVTTPTTTDDLDAASFQKYSQLLEKMTTKDLVHTTLECVKKNMTTEETAWSCCPKNWKPFSSNCYFISTESASWQKSEKDCARMEAHLLVINTREEQDFIFQNLQEESAYFVGLSDPEGQRHWQWVDRTPYNESSTFWHPHEPSDPDERCVVLNFRKTPKRWGWNDVHCIVHQRSVCEMMKIHLHHHHHH
# Key:
# Test in all cases: glycan array binding signal (z-score within array); higher = stronger binding
# Conditions in all cases: glycan notation: IUPAC condensed, linker removed
# [1] = target: Fuc(a1-2)Gal(b1-3)GlcNAc6S
# How it was run: (§1)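 The binding signal is a Z-score computed within each array and averaged over linkers. Arrays of the same protein sequence at different concentrations or buffers were also averaged together. Data originate from 3228 arrays in the Consortium for Functional Glycomics database, kept only where the protein sequence was available.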
# [2] = target: Fuc(a1-2)Gal(b1-3)[Fuc(a1-4)]GlcNAc(b1-3)[Fuc(a1-3)[Gal(b1-4)]GlcNAc(b1-6)]Gal(b1-4)Glc
# How it was run: as §1
# [3] = target: Fuc(a1-2)Gal(b1-4)GlcNAc(b1-6)GalNAc
# How it was run: as §1
# [4] = target: Fuc(a1-2)Gal(b1-4)[Fuc(a1-3)]GlcNAc
# How it was run: as §1
# [5] = target: Fuc(a1-2)[Gal(a1-3)]Gal(b1-3)GlcNAc
# How it was run: as §1
# [6] = target: Fuc(a1-2)[Gal(a1-3)]Gal(b1-3)GlcNAc(b1-3)GalNAc
# How it was run: as §1
# [7] = target: Fuc(a1-2)[Gal(a1-3)]Gal(b1-4)GlcNAc
# How it was run: as §1
# [8] = target: Fuc(a1-2)[GalNAc(a1-3)]Gal(b1-4)GlcNAc(b1-2)Man
# How it was run: as §1
# [9] = target: Fuc(a1-2)[GalNAc(a1-3)]Gal(b1-4)GlcNAc(b1-3)GalNAc
# How it was run: as §1
# [10] = target: Fuc(a1-2)[GalNAc(a1-3)]Gal(b1-4)GlcNAc(b1-6)GalNAc
# How it was run: as §1
# [11] = target: Fuc(a1-2)[GalNAc(b1-3)]Gal
# How it was run: as §1
# [12] = target: Fuc(a1-3)[Gal(b1-4)]GlcNAc(b1-2)Man
# How it was run: as §1
# [13] = target: Gal(a1-3)Gal(b1-3)GlcNAc
# How it was run: as §1
# [14] = target: Gal(a1-3)Gal(b1-3)GlcNAc(b1-2)Man(a1-3)[Gal(a1-3)Gal(b1-3)GlcNAc(b1-2)Man(a1-6)]Man(b1-4)GlcNAc(b1-4)GlcNAc
# How it was run: as §1
# [15] = target: Gal(a1-3)Gal(b1-4)GlcNAc(b1-6)GalNAc
# How it was run: as §1
# [16] = target: Gal(b1-3)GlcNAc(a1-6)Gal(b1-4)GlcNAc
# How it was run: as §1
# [17] = target: Gal(b1-3)GlcNAc(b1-3)Gal(b1-4)Glc
# How it was run: as §1
# [18] = target: Gal(b1-3)GlcNAc(b1-6)GalNAc
# How it was run: as §1
# [19] = target: Gal(b1-3)[Fuc(a1-4)]GlcNAc(b1-3)Gal(b1-3)[Fuc(a1-4)]GlcNAc
# How it was run: as §1
# [20] = target: Gal(b1-3)[Neu5Ac(a2-6)]GlcNAc(b1-4)Gal(b1-4)Glc
# How it was run: as §1
# [21] = target: Gal(b1-4)GalNAc(b1-3)[Fuc(a1-2)]Gal(b1-4)GlcNAc
# How it was run: as §1
# [22] = target: Gal(b1-4)GlcNAc(b1-2)[Gal(b1-4)GlcNAc(b1-6)]Man(a1-6)[GlcNAc(b1-4)][Gal(b1-4)GlcNAc(b1-2)[Gal(b1-4)GlcNAc(b1-4)]Man(a1-3)]Man(b1-4)GlcNAc(b1-4)[Fuc(a1-6)]GlcNAc
# How it was run: as §1
# [23] = target: Gal(b1-4)GlcNAc(b1-3)Gal(b1-4)GlcNAc(b1-2)Man(a1-3)[Gal(b1-4)GlcNAc(b1-3)Gal(b1-4)GlcNAc(b1-2)Man(a1-6)]Man(b1-4)GlcNAc(b1-4)GlcNAc
# How it was run: as §1
# [24] = target: Gal3S(b1-4)Glc
# How it was run: as §1
# [25] = target: Gal3S(b1-4)[Fuc(a1-3)]GlcNAc6S
# How it was run: as §1
# [26] = target: Gal6S(b1-4)GlcNAc6S
# How it was run: as §1
# [27] = target: GalNAc(a1-3)Gal
# How it was run: as §1
# [28] = target: GalNAc(b1-3)Gal
# How it was run: as §1
# [29] = target: GalNAc(b1-3)Gal(a1-4)Gal(b1-4)GlcNAc
# How it was run: as §1
# [30] = target: GalNAc(b1-3)Gal(a1-4)Gal(b1-4)GlcNAc(b1-3)Gal(b1-4)Glc
# How it was run: as §1
# [31] = target: GalNAc(b1-3)Gal(a1-6)Gal(b1-4)Glc
# How it was run: as §1
# [32] = target: GalNAc3S(b1-4)GlcNAc
# How it was run: as §1
# [33] = target: GlcNAc(a1-4)Gal(b1-3)GlcNAc
# How it was run: as §1
# [34] = target: GlcNAc(a1-4)Gal(b1-4)GlcNAc(b1-3)Gal(b1-4)GlcNAc
# How it was run: as §1
# [35] = target: GlcNAc(b1-2)Man(a1-3)[GlcNAc(b1-2)Man(a1-6)]Man(b1-4)GlcNAc(b1-4)GlcNAc
# How it was run: as §1
# [36] = target: GlcNAc(b1-3)Gal
# How it was run: as §1
# [37] = target: GlcNAc(b1-6)GalNAc
# How it was run: as §1
# [38] = target: Man(a1-2)Man(a1-3)[Man(a1-2)Man(a1-6)]Man(a1-6)[Man(a1-2)Man(a1-2)Man(a1-3)]Man
# How it was run: as §1
# [39] = target: Man(a1-3)[Man(a1-6)]Man(a1-6)[Man(a1-3)]Man(b1-4)GlcNAc(b1-4)GlcNAc
# How it was run: as §1
# [40] = target: Neu5Ac(a2-3)Gal(b1-3)GalNAc(b1-3)Gal(a1-4)Gal(b1-4)Glc
# How it was run: as §1
# [41] = target: Neu5Ac(a2-3)Gal(b1-3)[Fuc(a1-4)]GlcNAc(b1-3)Gal(b1-3)[Fuc(a1-4)]GlcNAc
# How it was run: as §1
# [42] = target: Neu5Ac(a2-3)Gal(b1-4)Glc
# How it was run: as §1
# [43] = target: Neu5Ac(a2-3)Gal(b1-4)GlcNAc(b1-2)Man(a1-3)[Neu5Ac(a2-3)Gal(b1-4)GlcNAc(b1-2)Man(a1-6)]Man(b1-4)GlcNAc(b1-4)[Fuc(a1-6)]GlcNAc
# How it was run: as §1
# [44] = target: Neu5Ac(a2-3)Gal(b1-4)GlcNAc(b1-3)Gal
# How it was run: as §1
# [45] = target: Neu5Ac(a2-3)Gal(b1-4)GlcNAc(b1-3)Gal(b1-4)GlcNAc
# How it was run: as §1
# [46] = target: Neu5Ac(a2-3)Gal(b1-4)[Fuc(a1-3)]GlcNAc(b1-6)[Neu5Ac(a2-3)Gal(b1-3)]GalNAc
# How it was run: as §1
# [47] = target: Neu5Ac(a2-6)Gal(b1-4)GlcNAc(b1-2)[Neu5Ac(a2-6)Gal(b1-4)GlcNAc(b1-4)]Man(a1-3)[GlcNAc(b1-4)][Neu5Ac(a2-6)Gal(b1-4)GlcNAc(b1-4)Man(a1-6)]Man(b1-4)GlcNAc(b1-4)GlcNAc
# How it was run: as §1
# [48] = target: Neu5Ac(a2-8)Neu5Ac(a2-8)Neu5Ac(a2-3)[GalNAc(b1-4)]Gal(b1-4)Glc
# How it was run: as §1
# [49] = target: Neu5Ac(b2-6)GalNAc
# How it was run: as §1
binder,measurement,setting,value
B1,glycan array binding signal (z-score),[1],-0.407
same,glycan array binding signal (z-score),[2],-0.151
same,glycan array binding signal (z-score),[3],0.7
same,glycan array binding signal (z-score),[4],0.229
same,glycan array binding signal (z-score),[5],3.96
same,glycan array binding signal (z-score),[6],-0.241
same,glycan array binding signal (z-score),[7],-0.349
same,glycan array binding signal (z-score),[8],-0.101
same,glycan array binding signal (z-score),[9],-0.338
same,glycan array binding signal (z-score),[10],5.37
same,glycan array binding signal (z-score),[11],3.27
same,glycan array binding signal (z-score),[12],-0.274
same,glycan array binding signal (z-score),[13],8.73
same,glycan array binding signal (z-score),[14],-0.246
same,glycan array binding signal (z-score),[15],6.42
same,glycan array binding signal (z-score),[16],-0.186
same,glycan array binding signal (z-score),[17],-0.363
same,glycan array binding signal (z-score),[18],3.16
same,glycan array binding signal (z-score),[19],4.89
same,glycan array binding signal (z-score),[20],-0.388
same,glycan array binding signal (z-score),[21],-0.103
same,glycan array binding signal (z-score),[22],-0.425
same,glycan array binding signal (z-score),[23],4.39
same,glycan array binding signal (z-score),[24],5.11
same,glycan array binding signal (z-score),[25],1.55
same,glycan array binding signal (z-score),[26],0.096
same,glycan array binding signal (z-score),[27],0.417
same,glycan array binding signal (z-score),[28],2.45
same,glycan array binding signal (z-score),[29],1.26
same,glycan array binding signal (z-score),[30],0.862
same,glycan array binding signal (z-score),[31],2.77
same,glycan array binding signal (z-score),[32],-0.436
same,glycan array binding signal (z-score),[33],-0.401
same,glycan array binding signal (z-score),[34],-0.366
same,glycan array binding signal (z-score),[35],-0.313
same,glycan array binding signal (z-score),[36],-0.352
same,glycan array binding signal (z-score),[37],1.02
same,glycan array binding signal (z-score),[38],-0.438
same,glycan array binding signal (z-score),[39],-0.439
same,glycan array binding signal (z-score),[40],-0.388
same,glycan array binding signal (z-score),[41],-0.418
same,glycan array binding signal (z-score),[42],-0.444
same,glycan array binding signal (z-score),[43],-0.364
same,glycan array binding signal (z-score),[44],-0.377
same,glycan array binding signal (z-score),[45],-0.175
same,glycan array binding signal (z-score),[46],-0.363
same,glycan array binding signal (z-score),[47],-0.257
same,glycan array binding signal (z-score),[48],0.263
same,glycan array binding signal (z-score),[49],-0.406
